# Source: PubChem BioAssay
# Several values for one entry are separate records, joined by “and”; a condition that tells them apart may be missing. Equal values may be shown once. Activity calls are given as the source filed them.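 Rule for the calls, unless noted: active = compounds whose cell count with miR-34 switched on is under 0.7 times the count with it off; inactive = the rest.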
# Columns and labels:
# [1] = test system: Hepatitis C virus NS3 helicase; test: HCV NS3 helicase inhibitors, primary screen, biochemical, fluorescence polarization, LOPAC1280 library (AID 687035; in the data active = inhibition above about 37%); settings: Purified HCV NS3 helicase, Cy5-dT15 ssDNA binding fluorescence polarization; stronger effect = higher value; concentration not given here
# [2] = Cy5 fluorescence quenching or enhancement artefacts, artefact control for HCV NS3 helicase inhibitor project, biochemical, LOPAC1280 (AID 687037; call rule not given here); settings: Cy5-DNA-NS3h complex fluorescence interference counterscreen
# [3] = stimulators of nuclear beta-catenin in C2C12, primary screen, imaging, WNT3A-conditioned medium, mouse C2C12, NPC library (AID 1117326; in the data active = nuclear beta-catenin stimulation mostly above about 4.2%, no sharp cut-off; inactive = mostly below about 10%); settings: stronger effect = higher value
# [4] = stimulators of insulin release from INS-1E, primary screen, cell-based, 5 mM glucose, NPC library (AID 1117329;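 active = compound raises insulin release from rat beta cells at 5 mM glucose, no numeric limit stated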); settings: rat INS-1E insulin secretion, at 10 µM, stronger effect = higher value
# [5] = growth inhibition of GSK3B-pretreated HCT116 cells – cell-based, CellTiter-Glo, 0.2 to 20 µM (AID 1117336;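 active = compounds lowering colon cancer cell viability after pretreatment blocking the GSK3B kinase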); settings: HCT116 viability after GSK3B inhibitor, at 20 µM, stronger effect = higher value
# [6] = inhibition of endothelial tube formation, primary screen, imaging, VEGF stimulated, CD31 staining, tube area, NPC library (AID 1117340;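 active = compound that reduces growth-factor-driven endothelial tube area in a mixed cell culture, no cutoff stated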); settings: VEGF-stimulated ADSC/ECFC co-culture, at 10 µM, stronger effect = higher value
# [7] = glucagon-like peptide 1 release enhancers, primary assay, NCI-H716 cell line, NPC library (AID 1117341;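 active = compound raises GLP1 secretion from the human gut endocrine cells, with no numeric limit stated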); settings: NCI-H716 cells, at 10 µM, stronger effect = higher value
# [8] = HCT116 colon cancer cell growth inhibition, primary screen, CellTiter-Glo luminescence, NPC library (AID 1117342;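 active = compounds that lower survival of HCT116 colon cancer cells in the luminescence readout, no numeric limit stated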); settings: at 20 µM (top of the series)
# [9] = CellTiter-Glo luminescent readout of SW480 viability loss, NPC library primary (AID 1117343;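 active = compounds that lower viability of the colon cancer cells in the luminescence readout, with no numeric limit stated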); settings: CellTiter-Glo luminescence; at 20 µM (top of the series)
# [10] = decreased DLD-1 cellular survival, CellTiter-Glo luminescent readout, NPC compound collection, primary HTS (AID 1117346;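 active = compounds that lower survival of DLD-1 colon cancer cells in the luminescence readout, no cutoff given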); settings: DLD-1 viability, CellTiter-Glo luminescence; at 20 µM (top of the series)
# [11] = test system: Aerobactin synthetase IucA (Klebsiella pneumoniae, hypervirulent); test: IucA enzyme inhibition, biochemical, LOPAC library, absorbance readout (AID 1346212; call rule not given here;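 note: 100% = no compound wells and 0% = no enzyme wells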); settings: IucA enzyme assay, absorbance (OD) readout; stronger effect = lower value;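 tested at 8 µM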
# [12] = sensitizers of A549 cells to miR-34 induction, primary screen, imaging, A549 dox-inducible miR-34, nuclei and caspase counts (AID 1347080); settings: A549 miR-34 inducible, Hoechst nuclei count, 48 h
# [13] = viability rescue of complex I mutant cybrids, primary screen, cell-based, galactose medium, ATP luminescence (AID 1645843;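 active = z-score of at least 1.8 in each of two replicates, scored against plate mean and spread of sample wells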;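 note: positive z means more ATP and so rescue of galactose-driven cybrid death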); settings: complex I mutant cybrid cells, 72 h, stronger effect = higher value
# [14] = hESC survival regulators, cell-based (AID 493140; call rule not given here;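 note: cells exposed to compounds for four days before counting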); settings: human embryonic stem cell survival screen; stronger effect = higher value
# [15] = liver-stage malaria parasite growth inhibition, primary screen, cell-based, HepG2, luciferase luminescence, HepG2 viability (AID 624349; in the data active = parasite load remaining mostly below about 12%, no sharp cut-off; inactive = mostly above about 10%;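 note: 100% = mean of DMSO negative control wells on the same plate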); settings: P. berghei liver stage in HepG2, luciferase luminescence, concentration not given here; parasite load remaining: stronger effect = lower value; viability: measured here: HepG2 viability without parasites
# [16] = survival rescue of mitochondrial mutant cells in low glucose, primary screen, MELAS cybrids, Rieske KO mouse fibroblasts, CellTiter-Glo (AID 1508586;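 active = mean z-score across replicates of 1.96 or higher in either the MELAS or the Rieske mutant cell line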;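 note: z relative to plate mean and SD of compound and empty wells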)
# [17] = measured here: relative caspase fold change +Dox/-Dox
# [18] = measured here: total cells with miR-34 induction, stronger effect = lower value
# [19] = measured here: total cells without miR-34 induction
# [20] = MELAS cybrid survival, CellTiter-Glo 48 h, stronger effect = higher value
# [21] = Rieske KO mouse fibroblast survival, CellTiter-Glo 72 h
# [22] = stronger effect = lower value, cell number ratio, induced over uninduced
smiles,measurement,setting,value
Cc1ccc(S(=O)(=O)N[C@@H](CCCCN)C(=O)CCl)cc1,inhibition,[1],-3% (inactive)
same,fluorescence ratio (interference),[2],1 (inactive)
same,nuclear beta-catenin stimulation,[3]; at 10 µM,2.3% (inactive)
same,nuclear beta-catenin stimulation,"[3]; stimulation, at 2 µM",0%
same,insulin secretion stimulation,[4],0.9% (inactive)
same,viability decrease,[5],-9.5% (inactive)
same,tube area decrease,[6],13% (inactive)
same,GLP1 secretion stimulation,[7],-1.9% (inactive)
same,inhibition of viability,[8],-8.6% (inactive)
same,viability decrease (inhibition),[9],12.5% (inactive)
same,viability decrease (inhibition),[10],-7% (inactive)
same,remaining activity,[11],114% (inactive)
same,fold change,[12]; stronger effect = lower value,0.989 (inactive) and 0.965 (inactive)
same,fold change,[12]; [17],1.42 and 1.58
same,cell count,[12]; [18],9040 and 5750
same,cell count,[12]; [19],9130 and 5960
same,z-score,[13],-0.59 (inactive)
CC(=O)[C@H]1CC[C@H]2[C@@H]3CC[C@H]4C[C@H](O)CC[C@]4(C)[C@H]3C(=O)C[C@]12C,survival,[14],20.1 (inactive)
same,parasite load remaining,[15],70.8% (inactive)
same,viability,[15],72.4%
same,inhibition,[1],-1% (inactive)
same,fluorescence ratio (interference),[2],1 (inactive)
same,nuclear beta-catenin stimulation,[3]; at 10 µM,0.5% (inactive)
same,nuclear beta-catenin stimulation,"[3]; stimulation, at 2 µM",-0.7%
same,insulin secretion stimulation,[4],3.1% (inactive)
same,viability decrease,[5],28% (inactive)
same,tube area decrease,[6],-23.1% (inactive)
same,GLP1 secretion stimulation,[7],-1.7% (inactive)
same,inhibition of viability,[8],41.1% (inactive)
same,viability decrease (inhibition),[9],67.8% (active)
same,viability decrease (inhibition),[10],19.9% (inactive)
same,remaining activity,[11],112% (inactive)
same,fold change,[12]; stronger effect = lower value,1.12 (inactive) and 0.844 (inactive)
same,fold change,[12]; [17],0.8 and 0.773
same,cell count,[12]; [18],11000 and 8700
same,cell count,[12]; [19],9770 and 10300
same,z-score,[16]; [20],0.566 (inactive)
same,z-score,[16]; [21],0.0524
same,z-score,[13],-0.315 (inactive)
Fc1ccc(C(OCCN2CCN(CCCc3ccccc3)CC2)c2ccc(F)cc2)cc1,survival,[14],2.08 (inactive)
same,parasite load remaining,[15],40.3% (inactive) and 56% (inactive)
same,viability,[15],74.4% and 71%
same,inhibition,[1],-2% (inactive)
same,fluorescence ratio (interference),[2],1 (inactive)
same,nuclear beta-catenin stimulation,[3]; at 10 µM,21.5% (inactive)
same,nuclear beta-catenin stimulation,"[3]; stimulation, at 2 µM",-0.6%
same,insulin secretion stimulation,[4],4.65% (inactive)
same,viability decrease,[5],118% (active)
same,tube area decrease,[6],30.2% (inactive)
same,GLP1 secretion stimulation,[7],7.4% (inactive)
same,inhibition of viability,[8],124% (active)
same,viability decrease (inhibition),[9],159% (active)
same,viability decrease (inhibition),[10],102% (active)
same,remaining activity,[11],111% (inactive)
same,fold change,[12]; stronger effect = lower value,1.71 (inactive) and 1.06 (inactive) and 1.14 (inactive)
same,fold change,[12]; [17],0.907 and 1.17 and 0.595
same,cell count,[12]; [18],1750 and 3970 and 2030
same,cell count,[12]; [19],1020 and 3730 and 1770
same,z-score,[16]; [20],-0.775 (inactive)
same,z-score,[16]; [21],0.399
same,z-score,[13],-1.03 (inactive) and -1.23 (inactive)
FC(F)(F)c1cccc(C2=CCN(CCc3ccc4ccccc4c3)CC2)c1,nuclear beta-catenin stimulation,[3]; at 10 µM,-0.7% (inactive)
same,nuclear beta-catenin stimulation,"[3]; stimulation, at 2 µM",-1.5%
same,insulin secretion stimulation,[4],0.45% (inactive)
same,viability decrease,[5],40.2% (inactive)
same,tube area decrease,[6],-6.6% (inactive)
same,GLP1 secretion stimulation,[7],3.7% (inactive)
same,inhibition of viability,[8],42.1% (inactive)
same,viability decrease (inhibition),[9],53.5% (active)
same,viability decrease (inhibition),[10],17.3% (inactive)
same,fold change,[12]; [22],0.954 (inactive)
same,fold change,[12]; [17],1.47
same,cell count,[12]; [18],8420
same,cell count,[12]; [19],8830
same,z-score,[13],-0.615 (inactive)
CC(C)(C)OC(=O)c1ncn2c1[C@@H]1CCCN1C(=O)c1c(Br)cccc1-2,nuclear beta-catenin stimulation,[3]; at 10 µM,4% (inactive)
same,nuclear beta-catenin stimulation,"[3]; stimulation, at 2 µM",2.4%
same,insulin secretion stimulation,[4],-0.65% (inactive)
same,viability decrease,[5],13.7% (inactive)
same,tube area decrease,[6],2% (inactive)
same,GLP1 secretion stimulation,[7],-0.4% (inactive)
same,inhibition of viability,[8],26.5% (inactive)
same,viability decrease (inhibition),[9],-7.5% (inactive)
same,viability decrease (inhibition),[10],7.7% (inactive)
same,fold change,[12]; [22],0.898 (inactive)
same,fold change,[12]; [17],1.56
same,cell count,[12]; [18],6920
same,cell count,[12]; [19],7710
same,z-score,[13],-0.115 (inactive)
